What follows are compounds tested against USP14 (UniProt P54578) (assay: log2 ratio of Biotin-Ahx-Ub-VS probe labelling (fragment/DMSO); higher = less target engagement (more negative = stronger competition), active = hit call of the paper (q ≤ 0.05, log2 ratio ≤ -1)). Details: compound concentration: 200 uM; treatment time: 3 h.
Experimental: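 Competitive ABPP in HEK293T cell lysate. Lysates were treated with each chloroacetamide fragment at 200 µM for 3 h, then with Biotin-Ahx-Ub-VS (0.5 µM, 1 h), NeutrAvidin-enriched and analysed by diaPASEF LC-MS/MS. Protein LFQ was median-normalised; average log2 ratio is fragment/DMSO from an unpaired t-test (n=3 treated, n=44 DMSO). Hits: q ≤ 0.05, log2 ratio ≤ -1, unique peptides ≥ 2.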

USP14, sequence (P54578 whole entry, the tested form may be a part): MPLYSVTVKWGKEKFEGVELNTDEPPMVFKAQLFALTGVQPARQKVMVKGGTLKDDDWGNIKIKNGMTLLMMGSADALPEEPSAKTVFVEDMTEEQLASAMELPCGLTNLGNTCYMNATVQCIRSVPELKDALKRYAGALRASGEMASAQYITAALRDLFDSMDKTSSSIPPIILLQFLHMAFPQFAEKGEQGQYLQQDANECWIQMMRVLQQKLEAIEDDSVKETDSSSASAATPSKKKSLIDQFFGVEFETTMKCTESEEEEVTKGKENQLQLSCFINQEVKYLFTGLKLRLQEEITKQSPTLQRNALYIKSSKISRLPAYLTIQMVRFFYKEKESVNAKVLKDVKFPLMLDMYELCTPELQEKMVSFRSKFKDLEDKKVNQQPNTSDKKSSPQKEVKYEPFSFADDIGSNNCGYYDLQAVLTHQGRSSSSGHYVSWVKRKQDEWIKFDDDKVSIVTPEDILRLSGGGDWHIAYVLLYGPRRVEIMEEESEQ

log2 ratio of Biotin-Ahx-Ub-VS probe labelling, inactive:
O=C(CCl)N1CCCCCC1c1ncon1 (stereo not given) -0.087, CC(NC(=O)CCl)c1cnn(C2CC2)c1 (stereo not given) -0.778, Cc1c(C#N)c(NC(=O)CCl)n(Cc2ccco2)c1C -0.314, Cc1nc(CN2CCN(C(=O)CCl)CC2)cs1 -0.431, N#Cc1ccccc1N1CCN(C(=O)CCl)CC1 -0.673, O=C(CCl)N[C@H]1CC[C@@H](CO)CC1 -0.814, Cc1ncsc1CCNC(=O)CCl 0.518, COc1ccc(Cl)cc1NC(=O)CCl -0.655, O=C(CCl)NCc1cccc(N2CCCC2=O)c1 -0.0996, Cc1noc(C)c1CNC(=O)CCl -0.561, CS(=O)(=O)c1ccc(NC(=O)CCl)cc1 0.0136, Cc1cc(C2CCCN2C(=O)CCl)nn1C.Cl (stereo not given) -0.361, O=C(CCl)NCCc1cccc2ccccc12 0.0871, Cc1ccccc1C1(CNC(=O)CCl)CCOCC1 -0.0489, O=C(CCl)Nc1cccc2ncccc12 0.338, O=C(CCl)N(C1CCCC1)C1CCS(=O)(=O)C1 (stereo not given) -0.171, O=C(CCl)N1CCC(c2noc3cc(F)ccc23)CC1 -0.337, COc1ccc(-c2csc(NC(=O)CCl)n2)cc1 -0.0511, O=C(CCl)Nc1ccccc1C(F)(F)F -0.46, CCN(Cc1ccc(C#N)cc1F)C(=O)CCl -0.392, O=C(O)C1Cc2ccccc2CN1C(=O)CCl (stereo not given) -0.621, Cc1nc(CNC(=O)CCl)c2ccccn12.Cl 0.113, CCCn1nccc1NC(=O)CCl -0.663, N#Cc1ccc(Cl)cc1NC(=O)CCl -0.283, Cc1cccc(NC(=O)[C@@H]2CCCN2C(=O)CCl)n1 -0.519, O=C(CCl)N1CC=C(c2c[nH]c3ccccc23)CC1 -0.573, Cl.O=C(CN1CCN(C(=O)CCl)CC1)Nc1ccc(F)cc1 -0.0648, NC(=O)C1CCCCN1C(=O)CCl (stereo not given) -0.15, Cl.O=C(CCl)N1CC(c2ccc(Br)cn2)C1 -0.592, O=C(CCl)NCc1ccc(N2CCOCC2)nc1 -0.262, O=C(CCl)N1CC2(CCOCC2)C1 -0.191, O=C(CCl)NCc1cccc(F)c1 -0.167, O=C(CCl)N1CCCC1c1ccsc1 (stereo not given) -0.248, CS(=O)(=O)c1ccc(CNC(=O)CCl)cc1 -0.204, O=C(CCl)Nc1ccc(F)cc1Cl -0.833, O=C(CCl)NCCC1COCCO1 (stereo not given) -0.27, Cc1ccccc1CN(C)C(=O)CCl -0.81, O=C(CCl)N1CCCN(C(=O)c2ccc(Cl)cc2)CC1 -0.452, C/C(=C\CNC(=O)CCl)c1cnn(C)c1.Cl -0.247, Cc1noc(N2CCN(C(=O)CCl)CC2)n1.Cl 0.347

Reference: the supplement of paper PMC11732987, “Enantioselective OTUD7B fragment discovery through chemoproteomics screening and high-throughput optimisation” (Communications Chemistry, 2025)
